About 8,800 targets were measured; listed, in parts, are those with a hit and a random draw of the rest. About 0.5% of all pairs of compound and target were hits. A number with no mark means an inactive call.
These targets were tested with CS(=O)(=O)CCNCc1ccc(-c2ccc3ncnc(Nc4ccc(OCc5cccc(F)c5)c(Cl)c4)c3c2)o1 [lapatinib] (assay: log2 fold change, soluble protein after heating vs DMSO (PISA); higher = thermal stabilisation; K562 lysate, 10 uM; active = over 0.2 and 3.5 SD of the protein, either way, in both replicates (recomputed)).
Outline: (§1)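 The values are log-two fold changes in thermal stability compared with solvent controls and come from duplicates. They were obtained by TMTpro 16plex LC-MS/MS, with channel sums equalised, on the supernatant after 21,000xg for 90 min. That supernatant came from crude K562 extract at 1 mg/mL protein treated with 10 μM compound for 30 min, heated for 3 min across 48°C-58°C, pooled and brought to 0.5% NP-40 at 4°C.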
UniProt Q8N302, sequence (Q8N302 whole entry, looked up): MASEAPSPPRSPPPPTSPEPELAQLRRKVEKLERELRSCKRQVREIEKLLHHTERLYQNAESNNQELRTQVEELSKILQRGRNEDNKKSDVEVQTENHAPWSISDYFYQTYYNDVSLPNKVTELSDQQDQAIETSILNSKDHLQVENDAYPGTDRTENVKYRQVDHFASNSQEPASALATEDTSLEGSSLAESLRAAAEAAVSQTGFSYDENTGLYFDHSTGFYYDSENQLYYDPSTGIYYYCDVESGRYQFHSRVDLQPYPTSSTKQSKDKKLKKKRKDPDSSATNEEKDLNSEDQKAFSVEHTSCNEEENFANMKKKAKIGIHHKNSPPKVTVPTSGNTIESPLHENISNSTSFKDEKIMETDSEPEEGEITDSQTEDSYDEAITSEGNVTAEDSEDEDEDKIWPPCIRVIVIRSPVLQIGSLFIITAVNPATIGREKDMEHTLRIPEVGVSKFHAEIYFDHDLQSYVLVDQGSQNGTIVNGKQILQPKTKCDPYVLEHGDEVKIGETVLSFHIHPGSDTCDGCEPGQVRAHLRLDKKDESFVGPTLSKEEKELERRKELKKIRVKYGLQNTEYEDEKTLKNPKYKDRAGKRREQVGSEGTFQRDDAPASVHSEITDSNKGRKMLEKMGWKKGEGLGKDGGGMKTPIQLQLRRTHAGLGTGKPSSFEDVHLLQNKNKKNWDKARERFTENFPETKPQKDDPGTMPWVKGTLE
UniProt Q6P1M9, sequence (Q6P1M9 whole entry, looked up): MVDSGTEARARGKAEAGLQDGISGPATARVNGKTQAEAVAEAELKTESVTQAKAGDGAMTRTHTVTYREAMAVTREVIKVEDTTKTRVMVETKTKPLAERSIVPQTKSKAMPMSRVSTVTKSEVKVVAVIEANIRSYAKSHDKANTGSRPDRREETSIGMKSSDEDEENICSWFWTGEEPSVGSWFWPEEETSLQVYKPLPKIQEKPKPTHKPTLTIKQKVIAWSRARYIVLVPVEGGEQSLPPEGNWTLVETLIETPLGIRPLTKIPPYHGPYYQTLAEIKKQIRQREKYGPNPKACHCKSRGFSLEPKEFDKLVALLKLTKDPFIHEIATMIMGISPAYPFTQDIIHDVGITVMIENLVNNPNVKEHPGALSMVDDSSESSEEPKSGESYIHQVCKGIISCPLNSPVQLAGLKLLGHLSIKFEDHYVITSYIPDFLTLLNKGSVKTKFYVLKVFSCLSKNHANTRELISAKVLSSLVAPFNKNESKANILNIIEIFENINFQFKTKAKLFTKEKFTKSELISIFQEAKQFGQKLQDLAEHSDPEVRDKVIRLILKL
UniProt Q92685, sequence (Q92685 whole entry, looked up): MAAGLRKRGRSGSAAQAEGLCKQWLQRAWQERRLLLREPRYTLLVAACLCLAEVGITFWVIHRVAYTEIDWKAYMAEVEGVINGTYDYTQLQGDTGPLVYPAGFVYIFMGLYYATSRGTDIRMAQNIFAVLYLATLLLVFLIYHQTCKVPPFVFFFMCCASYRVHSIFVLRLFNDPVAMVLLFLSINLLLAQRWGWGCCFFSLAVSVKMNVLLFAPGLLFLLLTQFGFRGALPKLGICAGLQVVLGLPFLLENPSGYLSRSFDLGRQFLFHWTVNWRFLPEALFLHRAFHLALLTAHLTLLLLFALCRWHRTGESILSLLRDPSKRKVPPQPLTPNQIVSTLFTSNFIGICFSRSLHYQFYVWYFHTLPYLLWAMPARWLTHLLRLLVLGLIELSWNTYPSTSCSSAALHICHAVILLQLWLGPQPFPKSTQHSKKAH
UniProt Q9P1F3, sequence (Q9P1F3 whole entry, looked up): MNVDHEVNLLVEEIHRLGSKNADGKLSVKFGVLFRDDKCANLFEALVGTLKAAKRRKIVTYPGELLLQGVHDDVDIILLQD
UniProt Q04771, sequence (Q04771 whole entry, looked up): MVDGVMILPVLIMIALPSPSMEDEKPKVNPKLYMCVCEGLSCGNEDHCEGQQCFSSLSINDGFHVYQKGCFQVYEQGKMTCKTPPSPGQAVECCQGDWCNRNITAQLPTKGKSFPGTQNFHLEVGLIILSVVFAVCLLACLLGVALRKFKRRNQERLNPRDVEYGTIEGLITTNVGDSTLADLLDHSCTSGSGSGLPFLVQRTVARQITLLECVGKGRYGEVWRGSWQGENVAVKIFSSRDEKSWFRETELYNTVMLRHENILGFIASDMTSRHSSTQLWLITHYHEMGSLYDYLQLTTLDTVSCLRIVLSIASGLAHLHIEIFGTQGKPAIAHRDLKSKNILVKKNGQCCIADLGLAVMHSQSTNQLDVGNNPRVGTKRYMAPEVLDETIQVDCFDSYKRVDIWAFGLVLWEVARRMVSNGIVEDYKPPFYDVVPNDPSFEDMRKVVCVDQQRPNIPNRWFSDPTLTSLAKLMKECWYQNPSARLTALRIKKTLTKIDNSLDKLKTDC
UniProt Q99758, sequence (Q99758 whole entry, looked up): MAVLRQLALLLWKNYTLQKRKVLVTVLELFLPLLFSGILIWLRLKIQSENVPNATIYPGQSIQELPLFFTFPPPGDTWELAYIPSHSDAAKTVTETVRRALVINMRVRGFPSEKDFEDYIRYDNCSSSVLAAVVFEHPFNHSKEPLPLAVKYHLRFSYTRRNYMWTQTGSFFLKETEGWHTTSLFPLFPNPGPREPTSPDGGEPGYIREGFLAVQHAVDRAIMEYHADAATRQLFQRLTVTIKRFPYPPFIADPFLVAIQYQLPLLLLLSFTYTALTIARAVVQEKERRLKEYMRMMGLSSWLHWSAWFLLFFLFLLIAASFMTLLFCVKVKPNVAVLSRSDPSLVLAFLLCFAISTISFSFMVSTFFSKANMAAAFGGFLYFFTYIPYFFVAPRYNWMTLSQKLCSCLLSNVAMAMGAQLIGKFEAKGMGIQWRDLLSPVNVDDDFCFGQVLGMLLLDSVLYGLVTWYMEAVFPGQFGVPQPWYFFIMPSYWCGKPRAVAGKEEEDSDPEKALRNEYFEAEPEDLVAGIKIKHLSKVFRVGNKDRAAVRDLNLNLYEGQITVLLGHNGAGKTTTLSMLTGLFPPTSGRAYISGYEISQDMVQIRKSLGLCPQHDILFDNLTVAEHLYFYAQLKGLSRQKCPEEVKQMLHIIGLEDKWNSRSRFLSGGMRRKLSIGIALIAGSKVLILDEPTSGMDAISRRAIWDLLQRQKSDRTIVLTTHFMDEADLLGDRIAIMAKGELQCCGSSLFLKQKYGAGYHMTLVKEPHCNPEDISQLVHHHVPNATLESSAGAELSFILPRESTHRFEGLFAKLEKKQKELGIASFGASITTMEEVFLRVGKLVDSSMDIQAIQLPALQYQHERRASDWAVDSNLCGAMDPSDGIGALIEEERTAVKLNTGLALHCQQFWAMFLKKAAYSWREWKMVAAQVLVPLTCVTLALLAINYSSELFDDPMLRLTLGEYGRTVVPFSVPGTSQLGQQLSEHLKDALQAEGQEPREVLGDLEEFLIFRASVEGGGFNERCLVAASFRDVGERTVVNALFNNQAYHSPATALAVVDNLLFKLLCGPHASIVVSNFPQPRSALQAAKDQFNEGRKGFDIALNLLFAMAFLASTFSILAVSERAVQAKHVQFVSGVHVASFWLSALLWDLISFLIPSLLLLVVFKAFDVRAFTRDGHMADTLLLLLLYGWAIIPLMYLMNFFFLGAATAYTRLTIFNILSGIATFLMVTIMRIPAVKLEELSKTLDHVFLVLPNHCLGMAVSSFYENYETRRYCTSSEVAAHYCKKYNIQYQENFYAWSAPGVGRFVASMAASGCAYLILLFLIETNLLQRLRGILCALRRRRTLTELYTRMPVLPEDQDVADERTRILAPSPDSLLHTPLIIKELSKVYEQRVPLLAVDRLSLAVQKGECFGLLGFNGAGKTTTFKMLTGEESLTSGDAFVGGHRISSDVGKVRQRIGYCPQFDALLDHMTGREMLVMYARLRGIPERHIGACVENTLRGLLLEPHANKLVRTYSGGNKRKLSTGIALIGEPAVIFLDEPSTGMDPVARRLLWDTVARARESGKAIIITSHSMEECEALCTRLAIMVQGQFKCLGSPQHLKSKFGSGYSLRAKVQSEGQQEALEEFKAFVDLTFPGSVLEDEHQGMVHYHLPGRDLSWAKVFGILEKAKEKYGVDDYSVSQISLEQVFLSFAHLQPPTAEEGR
UniProt Q9NXR5, sequence (Q9NXR5 whole entry, looked up): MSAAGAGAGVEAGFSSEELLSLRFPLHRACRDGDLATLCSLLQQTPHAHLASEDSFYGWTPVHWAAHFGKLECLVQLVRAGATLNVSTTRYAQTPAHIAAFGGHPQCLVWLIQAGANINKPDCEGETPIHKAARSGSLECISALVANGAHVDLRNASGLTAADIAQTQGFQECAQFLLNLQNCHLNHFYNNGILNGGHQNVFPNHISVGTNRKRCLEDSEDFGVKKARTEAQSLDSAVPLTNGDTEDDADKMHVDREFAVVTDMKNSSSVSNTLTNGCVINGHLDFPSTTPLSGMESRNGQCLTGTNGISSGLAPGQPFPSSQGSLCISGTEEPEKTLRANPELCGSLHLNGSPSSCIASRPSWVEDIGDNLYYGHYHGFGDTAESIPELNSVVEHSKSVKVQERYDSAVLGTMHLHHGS
UniProt P14621, sequence (P14621 whole entry, looked up): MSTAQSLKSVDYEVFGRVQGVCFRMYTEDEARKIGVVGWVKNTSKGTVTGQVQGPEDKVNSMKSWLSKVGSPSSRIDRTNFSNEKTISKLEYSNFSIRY
UniProt Q3SXY8, sequence (Q3SXY8 whole entry, looked up): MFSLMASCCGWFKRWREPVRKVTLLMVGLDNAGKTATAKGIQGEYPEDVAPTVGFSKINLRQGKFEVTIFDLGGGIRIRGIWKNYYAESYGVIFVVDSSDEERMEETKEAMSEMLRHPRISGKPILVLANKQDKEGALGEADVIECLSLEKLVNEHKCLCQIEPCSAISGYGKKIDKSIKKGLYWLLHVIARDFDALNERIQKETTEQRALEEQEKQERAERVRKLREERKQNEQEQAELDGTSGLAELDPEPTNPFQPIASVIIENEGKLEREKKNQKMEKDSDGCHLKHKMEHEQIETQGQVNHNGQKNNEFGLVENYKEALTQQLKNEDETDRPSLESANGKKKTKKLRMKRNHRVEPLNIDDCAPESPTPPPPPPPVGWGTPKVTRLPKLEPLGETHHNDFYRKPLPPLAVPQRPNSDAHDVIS
In the case of ANXA13 isoform 2 (UniProt P27216), the log2 fold change is reported as -0.111.
ABL1 isoform 2 (UniProt P00519) was tested, and the log2 fold change was -0.01.
ARMCX5 (UniProt Q6P1M9) showed a log2 fold change of -0.033.

What follows are targets tested with CS(=O)(=O)N1CCN(Cc2cc3nc(-c4cccc5[nH]ncc45)nc(N4CCOCC4)c3s2)CC1 [pictilisib] in the same assay as above.
Outline: as §1
AIMP2 isoform 2 (UniProt Q13155) was tested, and the log2 fold change was -0.148.
For ACIN1 (UniProt E7EQT4), the log2 fold change was -0.047.
With ANKRD40 (UniProt Q6AI12) the log2 fold change was -0.116.
In the case of ABRACL (UniProt Q9P1F3), the log2 fold change is reported as -0.075.
Work on ADD1 isoform 4 (UniProt P35611) yielded a log2 fold change of -0.168.
ANKRD10 (UniProt Q9NXR5) was tested, and the log2 fold change was 0.184.
ACVR1 (UniProt Q04771) showed a log2 fold change of 0.006.
Target ANP32E isoform 3 (UniProt Q9BTT0) has a log2 fold change of -0.012.
Target ANXA2 (UniProt H0YL33) has a log2 fold change of -0.028.
ALG3 (UniProt Q92685) showed a log2 fold change of 0.031.
Work on ADAM17 (UniProt P78536) yielded a log2 fold change of 0.032.
ABCA3 (UniProt Q99758) was tested, and the log2 fold change was -0.028.
Target ARL13B (UniProt Q3SXY8) has a log2 fold change of -0.074.
ADK, A0A5F9ZH76 gave a log2 fold change of -0.074.
For ACYP2 (UniProt P14621), the log2 fold change was -0.065.
For AGGF1 (UniProt Q8N302), the log2 fold change was -0.133.
ACLY isoform 2 (UniProt P53396) showed a log2 fold change of -0.03.
ANKRD44 isoform 2 (UniProt Q8N8A2) was tested, and the log2 fold change was 0.046.
ABCC5 (UniProt O15440) showed a log2 fold change of 0.13.

— the supplement of paper PMC10849652
